Rows were chosen to be rich in hits. Some 11% of all compounds tested hit in one or more screens of this group.
PNC inhibitor: blocks assembly of the perinucleolar compartment | PC3M PTB-GFP, PNC prevalence imaging, 16 h; active compounds read low | activity change (PNC), negative = inhibition, % at 10 µM | 140,000 compounds, 3.1% hits | AID 2417;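 active = readout at or below -70, meaning at least 70% loss of cells showing the perinucleolar compartment, a nuclear body marking cancer cells; inconclusive = readout between -30 and a set limit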;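 also: plate controls were DMSO wells for no effect and camptothecin positive control wells for full effect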
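Read-out is percentage of cells bearing a perinucleolar compartment, from automated 20x imaging of fixed, Hoechst-stained PC3M PTB-GFP cells. Cells were seeded 4 h, then exposed 16 h to compound (23 nl of library stock) in duplicate plates.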
IMPase inh: membrane-permeable compound that blocks inositol monophosphatase; P97697; CHO-M1 cells, IP1 accumulation, HTRF TR-FRET ratio; inhibition (IP1 accumulation), % at 46.1 µM; 120,000 tested, under 10 active; AID 901; active = well fitted curve in the direction sought with a large enough effect in the signal ratio, not every such curve was filed as active; inconclusive = small, poorly fitted or top-dose-only effect, or a change in a side signal; inactive = no such curve, though single readings can be large or run the other way; the % refers to the signal ratio;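 also: cells stimulated with carbachol in lithium chloride buffer; plate controls were DMSO basal wells for no effect and reference inhibitor wells for full effect; higher means more IMPase inhibition seen as more IP1 and lower FRET ratio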
Target sequence (P97697 whole entry, looked up): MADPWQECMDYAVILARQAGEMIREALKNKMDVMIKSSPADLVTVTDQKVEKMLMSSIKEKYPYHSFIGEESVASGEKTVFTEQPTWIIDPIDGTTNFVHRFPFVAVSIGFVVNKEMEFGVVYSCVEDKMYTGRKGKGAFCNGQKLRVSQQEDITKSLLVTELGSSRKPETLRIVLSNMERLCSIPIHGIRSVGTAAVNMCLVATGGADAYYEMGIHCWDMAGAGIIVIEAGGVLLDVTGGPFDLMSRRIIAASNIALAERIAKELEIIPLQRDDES
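The IP-One HTRF competitive assay in carbachol-stimulated CHO-M1 cells quantifies cellular IP1. Compounds spanned up to 46 uM final, and activity is expressed as AC50 from concentration-response fits of the ratio and donor data.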
IMPase Li cell: membrane-permeable IMPase blocker, potentiated with lithium; CHO-M1 cells, IP1 TR-FRET (IP-One), carbachol + lithium; Potency, µM (series often up to 59.4 µM), for the others: top-dose activity, negative = IMPase inhibition, actives largely listed as inhibitors; 210,000 compounds, 0.35% hits; AID 1457; active = well fitted inhibition curve with a large enough effect; inconclusive = small, poorly fitted or top-dose-only effect; inactive = no such curve, though single readings can be large or run the other way;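 also: IP1 builds up when IMPase is blocked and the TR-FRET signal falls; potency is read from the fitted curve at half-maximal effect; plate controls were basal vehicle for no effect and high inhibitor control for full effect; nearly all actives have a fitted effect of over 50% in size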
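CHO cells stably expressing M1 receptor (2000/well) were cultured 16–30 h, then exposed to compounds with a small lithium addition for 30 min at 37C. IP1 was measured by TR-FRET competition; AC50 from Hill fits.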
HPGD inh: HPGD (human) dehydrogenase inhibition; Potency, µM, inactives show at the highest dose activity change, negative = inhibition, usual class: inhibitors; P15428; 150,000 compounds, 4.3% hits; purified HPGD, NADH fluorescence kinetic, PGE2 substrate; also: potency is read from the fitted curve at half-maximal effect
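NADH formation kinetics: reaction with 30 uM PGE2 and 1 mM NAD+ (final), 20 nM enzyme, Tris-HCl pH 8 with Tween 20, after 15 min compound preincubation at room temperature. Fluorescence change, last versus first of five reads.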
ALDH1A1 inh: ALDH1A1 (human) enzyme inhibition. P00352. Purified ALDH1A1, NADH fluorescence, propionaldehyde substrate. Potency, µM (series often up to 75.3 µM), for the others: top-dose activity, negative = inhibition, usual class: inhibitors. 220,000 compounds, 7.3% hits;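 also: potency is read from the fitted curve at half-maximal effect; plate controls were no enzyme wells and a reference inhibitor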
Target sequence (P00352 whole entry, looked up): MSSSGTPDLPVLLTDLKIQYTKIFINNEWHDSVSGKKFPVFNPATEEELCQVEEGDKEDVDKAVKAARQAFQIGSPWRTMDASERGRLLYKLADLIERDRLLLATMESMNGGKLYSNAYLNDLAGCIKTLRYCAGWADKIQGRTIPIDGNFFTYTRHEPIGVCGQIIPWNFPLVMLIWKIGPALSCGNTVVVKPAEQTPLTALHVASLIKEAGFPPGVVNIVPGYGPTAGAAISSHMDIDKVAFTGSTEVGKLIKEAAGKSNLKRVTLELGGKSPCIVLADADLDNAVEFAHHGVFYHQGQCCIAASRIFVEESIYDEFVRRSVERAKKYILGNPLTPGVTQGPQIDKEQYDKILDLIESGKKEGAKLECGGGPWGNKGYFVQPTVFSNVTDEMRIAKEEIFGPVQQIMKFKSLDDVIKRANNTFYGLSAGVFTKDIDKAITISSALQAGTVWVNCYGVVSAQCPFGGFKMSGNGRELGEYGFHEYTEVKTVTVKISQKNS
The depositor's hits bear a star; ? = inconclusive; / = no result shown; [ ] = dose if it differs, or a comment. Unless noted, calls follow the shape of the dose curve; as a rule, active = well fitted inhibition curve with a large enough effect (not every such curve was filed as active); inconclusive = small, poorly fitted or top-dose-only effect, or another doubt; inactive = no such curve, though single readings can be large or run the other way. Unless noted, % is scaled to controls: 0 for no effect and ±100 for the full control effect.

SMILES | PNC inhibitor | IMPase inh | IMPase Li cell | HPGD inh | ALDH1A1 inh
O=C(CC1c2ccccc2Oc2ccccc21)Nc1ccccc1C(F)(F)F | 30 | / | 4% | -7% | 2%
S=C(NCc1ccco1)Nc1ccc(Cl)c(Cl)c1 | 4 | -18 | 9%[38.3 µM] | 3.2µM* | 25µM*
COc1ccc(C(C#N)N2CCCCCC2)cc1OC (configuration not stated) | -10 | 4 | -13%[38.3 µM] | -12% | ?
Cc1ccc(N(CCCCN2C(=O)c3ccccc3C2=O)C(=O)c2cccs2)cc1 | 2 | 4 | 16%[38.3 µM] | -2% | ?
CC1CCCN(C(C(=O)NC2CCCCC2)c2cc3c(cc2[N+](=O)[O-])OCO3)C1 (configuration not stated) | 18 | / | -6% | 32µM* | 3%
COc1cc(C2NC(=S)NC(c3ccccc3)=C2C(C)=O)cc(Br)c1OCC(N)=O (configuration not stated) | / | / | 2% | / | 14µM*
Cc1cccn2c(CN(C)CC3CCCCO3)c(C(=O)N3CCCCC3)nc12 (configuration not stated) | / | / | / | / | 0.2µM*
C=CCOC(=O)N[C@H](/C(C(=O)OC)=C(\C)NCc1ccccc1)c1ccc(Br)cc1 | / | / | 34% | 0% | ?
COc1cc2c(cc1OC)CN(C(=O)CCCN1C(=O)c3ccccc3C1=O)CC2 | ? | 0 | 35%[38.3 µM] | -11% | ?
Cc1ccc(C)c(Nc2nnc(-c3ccc(C)c(S(=O)(=O)N4CCN(C)CC4)c3)c3ccccc23)c1 | / | 1 | / | / | /
CCOC(=O)C1=C(C)NC(=O)NC1c1cc(Br)c(O)c(OC)c1 (configuration not stated) | ? | 6 | 10%[38.3 µM] | -6% | 2%
O=C(COC(=O)COc1ccccc1)Nc1ccc(S(=O)(=O)N2CCOCC2)cc1 | / | / | 9% | / | 32µM*
CCOC(=O)c1c(NC(=O)CSc2nncn2C)sc(C)c1C | -81* | 1 | -15%[38.3 µM] | -14% | -4%
c1ccc2nc(CC[C@@H]3CCCCN3)ccc2c1 | / | / | -2% | -10% | 11%[13.5 µM]
COc1ccc(/C=C/C(=O)c2ccc(O)cc2O)cc1OC | / | / | 31% | 14µM* | ?
CCCCN1CC(COc2ccccc2)OC1=O (configuration not stated) | 5 | -5 | 11%[38.3 µM] | -10% | -4%
CCOc1ccccc1O[C@@H](c1ccccc1)[C@@H]1CNCCO1 | / | 15 | 21% | -3% | ?
O=C(NCc1ccco1)c1cc2nc(C3CC3)cc(C(F)(F)F)n2n1 | 2 | 2 | -18%[38.3 µM] | 18µM* | ?
O=C1CCCCCN1CP(=O)(O)CCc1ccccc1 | -10 | 4 | -2%[38.3 µM] | -8% | -30%
Cc1cc(C)cc(Oc2coc3cc(OCC(=O)NC4CCCCC4)ccc3c2=O)c1 | / | -3 | / | / | /
COc1ccc(/C=N/NC(=O)CCn2cnc(-c3ccccc3)c2-c2ccccc2)cc1OC | ? | / | 9% | -7% | 28µM*
CN(C)c1ccc(C=NCC2COc3ccccc3O2)cc1 (configuration not stated) | / | / | -2% | / | 0.56µM*
Cc1ccc(NC(=O)N2CCCCC2)cc1[N+](=O)[O-] | / | / | / | / | 6%
COc1ccc(NC(=O)CSc2nnc(-c3ccccc3C)n2N)cc1 | -13 | ? | -11%[38.3 µM] | ? | 13µM*
CCOCCCNC(=O)/C(C#N)=C/c1cc(OC)c(O)c([N+](=O)[O-])c1 | / | / | 16% | / | 13µM*
SMILES | PNC inhibitor | IMPase inh | IMPase Li cell | HPGD inh | ALDH1A1 inh
COCCn1c(=O)c(-c2cn(C)c3ccccc23)nc2cnc(Oc3ccc(OC)cc3)nc21 | / | / | -4% | -7% | -6%
Cc1cc(NC(=O)CSc2nccn2C)no1 | / | / | 3% | / | 7%
O=C(CCN1CCC(c2ccccc2)C1)c1ccccc1 (configuration not stated) | 54 | 9 | 10%[38.3 µM] | -22% | 1.4µM*
CCOc1ccc(N(CC(=O)N2CCc3ccccc32)S(=O)(=O)c2c(C)noc2C)cc1 | -3 | 5 | 10%[38.3 µM] | -7% | -2%
CCCCC(=O)NC(NC(=S)N1CCOCC1)C(Cl)(Cl)Cl (configuration not stated) | ? | 5 | 53%[38.3 µM] | -14% | 11µM*
COC(=O)[C@@H]1C[C@@]2(O)[C@H](O)[C@H](O)[C@H](O)C[C@H]2N1Cc1ccc(-c2ccccc2)cc1 | / | / | -6% | -20% | ?
COc1ccc(S(=O)(=O)NCC2CCC(C(=O)N3CCC4(CC3)OCCO4)CC2)cc1 (configuration not stated) | 20 | 9 | 1% | -6% | -11%
CN([C@@H](Cc1ccc(OS(=O)(=O)c2cccc3cnccc23)cc1)C(=O)N1CCN(c2ccccc2)CC1)S(=O)(=O)c1cccc2cnccc12 | ? | / | 4% | -7% | -11%
Cc1cc(C(=O)COC(=O)C2=NNC(=O)CC2)c(C)n1-c1ccccc1 | ? | -1 | 8%[38.3 µM] | -19% | 16µM*
O=CN1CC(=O)N(c2ccccc2)c2c([nH]c3ccccc23)C1 | -11 | -4 | -14%[38.3 µM] | 22µM* | ?
O=C(O)/C=C\C(=O)Nc1ccccc1F | -119* | 0 | -4% | -4% | 35µM*
CCOc1ccc(Nc2nc3cc(S(=O)(=O)N(CC)CC)ccc3o2)cc1 | -23 | 14 | 25%[38.3 µM] | 3.5µM* | 3.2µM*
Cn1c(=O)c2c(nc(N3CCOCC3)n2Cc2ccccc2F)n(C)c1=O | / | 4 | / | / | /
Cc1cc(C(=O)O)ccc1-n1c(C)cc(C=C2C(=O)c3ccccc3C2=O)c1C | / | / | 4% | / | 10µM*
Cc1ccc(C)c(NS(=O)(=O)c2ccc(OCC(=O)NCc3ccco3)cc2)c1 | -90* | 0 | 11%[38.3 µM] | -9% | ?
COc1cccc(Cn2c(=O)cnc3cnc(Oc4cccc(Cl)c4)nc32)c1 | / | / | 21% | ? | ?
O=C(CN1CCC(O)(c2ccc3c(c2)OCO3)CC1)NC1CCCCC1 | / | / | 11% | / | -2%
COc1ccc(N2CCN(C(CNC(=O)OCc3ccccc3)c3ccco3)CC2)cc1 (configuration not stated) | -23 | / | 11% | -10% | -10%
CCOc1ccc(NC(=O)c2c(NC(=O)c3ccco3)sc3c2CCC(C(C)(C)C)C3)cc1 (configuration not stated) | / | -1 | / | / | /
CC(C)Oc1nnnn1-c1ccccc1 | ? | 7 | -7%[38.3 µM] | -13% | -1%
Cc1ccc(N/C=C(\C2OC(=O)c3ccccc32)[N+](=O)[O-])c(C)c1 (configuration not stated) | / | / | 10% | / | 3.5µM*
CCCCC(CC)COCCCN (configuration not stated) | / | / | -10% | -3% | 11%
CC(=O)OC1CC2C(C)(C)C(=O)CC[C@]2(C)C2CC[C@]3(C)C(=CC(=O)OC3c3ccoc3)[C@]12C (some centres not stated) | / | / | -6% | 1% | 5%
COc1ccc2nc3oc(C(=O)N4CCN(c5cccc(Cl)c5)CC4)cc3cc2c1 | -87* | 11 | 13% | 176% | 178%
Cn1c(-c2ccc(F)cc2)cnc1NCc1ccccc1 | ? | 0 | 20% | -30% | ?
COc1ccc(S(=O)(=O)NC(CC(=O)NCCc2ccc(OC)c(OC)c2)c2ccco2)cc1 (configuration not stated) | ? | -3 | 4% | -6% | 13µM*
CC1(C)CC(=O)C(C(c2ccncc2)C2C(=O)CC(C)(C)CC2=O)C(=O)C1 | -87* | -5 | -5%[38.3 µM] | 2% | -8%
Cc1ccc(C(O)(C(=O)NN(C(=O)c2ccccc2)c2ccccc2)c2ccc(C)cc2)cc1 | 13 | 4 | 14% | 0% | 4%

From PubChem
